# Data reported in ChEMBL document CHEMBL2218924, “A broad activity screen in support of a chemogenomic map for kinase signalling research and drug discovery” (Biochem J, 2013).
# How the values were obtained:
# [1] = molecular target: Protein kinase C eta type (Homo sapiens) (UniProt P24723); details: at 1 µM
# [2] = molecular target: Protein kinase C eta type (Homo sapiens) (UniProt P24723); details: at 10 µM
# [3] = molecular target: Protein kinase C theta type (Homo sapiens) (UniProt Q04759); details: at 1 µM
# [4] = molecular target: Protein kinase C theta type (Homo sapiens) (UniProt Q04759); details: at 10 µM
# [5] = molecular target: T1, Protein kinase C iota type (Homo sapiens) (UniProt P41743); details: at 1 µM
# T1 sequence (whole entry): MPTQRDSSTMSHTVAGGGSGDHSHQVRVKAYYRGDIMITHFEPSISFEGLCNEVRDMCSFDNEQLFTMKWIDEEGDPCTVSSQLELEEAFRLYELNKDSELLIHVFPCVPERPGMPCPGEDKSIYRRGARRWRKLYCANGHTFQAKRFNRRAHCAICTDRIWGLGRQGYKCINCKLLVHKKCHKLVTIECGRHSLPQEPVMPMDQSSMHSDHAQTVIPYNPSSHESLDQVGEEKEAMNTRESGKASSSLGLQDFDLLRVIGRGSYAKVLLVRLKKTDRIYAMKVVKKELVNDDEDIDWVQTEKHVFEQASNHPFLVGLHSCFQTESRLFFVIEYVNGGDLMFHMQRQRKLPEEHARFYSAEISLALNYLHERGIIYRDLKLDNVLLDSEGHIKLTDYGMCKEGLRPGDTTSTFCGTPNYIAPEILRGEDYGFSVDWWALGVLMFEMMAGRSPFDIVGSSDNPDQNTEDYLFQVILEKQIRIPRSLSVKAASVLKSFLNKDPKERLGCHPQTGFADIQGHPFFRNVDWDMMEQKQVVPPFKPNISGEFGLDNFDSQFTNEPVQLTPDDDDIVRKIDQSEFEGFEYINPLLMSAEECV
# [6] = molecular target: T1, Protein kinase C iota type (Homo sapiens); details: at 10 µM
# [7] = molecular target: T2, Serine/threonine-protein kinase D1 (Homo sapiens) (UniProt Q15139); details: at 1 µM
# T2 sequence (whole entry): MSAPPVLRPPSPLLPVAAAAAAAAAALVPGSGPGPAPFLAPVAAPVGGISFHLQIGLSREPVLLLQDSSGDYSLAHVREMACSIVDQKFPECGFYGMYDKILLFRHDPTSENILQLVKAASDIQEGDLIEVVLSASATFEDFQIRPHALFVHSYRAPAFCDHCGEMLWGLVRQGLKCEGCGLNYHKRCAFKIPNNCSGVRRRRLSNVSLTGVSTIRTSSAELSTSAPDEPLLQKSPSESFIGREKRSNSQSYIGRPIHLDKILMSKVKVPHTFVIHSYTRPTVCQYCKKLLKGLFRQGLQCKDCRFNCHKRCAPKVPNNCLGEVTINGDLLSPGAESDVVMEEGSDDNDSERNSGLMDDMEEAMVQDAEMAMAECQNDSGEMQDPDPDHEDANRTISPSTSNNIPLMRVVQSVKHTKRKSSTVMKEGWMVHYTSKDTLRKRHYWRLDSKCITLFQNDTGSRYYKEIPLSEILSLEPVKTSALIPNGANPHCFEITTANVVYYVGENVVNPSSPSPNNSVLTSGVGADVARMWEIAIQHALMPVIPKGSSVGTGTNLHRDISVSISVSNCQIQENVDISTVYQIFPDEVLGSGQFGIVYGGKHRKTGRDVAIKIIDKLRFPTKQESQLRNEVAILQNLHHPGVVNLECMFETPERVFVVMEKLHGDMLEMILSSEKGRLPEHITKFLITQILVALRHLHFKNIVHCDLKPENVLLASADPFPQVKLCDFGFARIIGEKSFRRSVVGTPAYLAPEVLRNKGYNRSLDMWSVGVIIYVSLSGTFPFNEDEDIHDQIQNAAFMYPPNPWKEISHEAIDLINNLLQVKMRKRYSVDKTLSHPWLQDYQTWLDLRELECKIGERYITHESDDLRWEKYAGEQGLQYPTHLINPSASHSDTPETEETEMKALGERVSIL
# [8] = molecular target: T2, Serine/threonine-protein kinase D1 (Homo sapiens); details: at 10 µM
# [9] = molecular target: T3, Serine/threonine-protein kinase D2 (Homo sapiens) (UniProt Q9BZL6); details: at 1 µM
# T3 sequence (whole entry): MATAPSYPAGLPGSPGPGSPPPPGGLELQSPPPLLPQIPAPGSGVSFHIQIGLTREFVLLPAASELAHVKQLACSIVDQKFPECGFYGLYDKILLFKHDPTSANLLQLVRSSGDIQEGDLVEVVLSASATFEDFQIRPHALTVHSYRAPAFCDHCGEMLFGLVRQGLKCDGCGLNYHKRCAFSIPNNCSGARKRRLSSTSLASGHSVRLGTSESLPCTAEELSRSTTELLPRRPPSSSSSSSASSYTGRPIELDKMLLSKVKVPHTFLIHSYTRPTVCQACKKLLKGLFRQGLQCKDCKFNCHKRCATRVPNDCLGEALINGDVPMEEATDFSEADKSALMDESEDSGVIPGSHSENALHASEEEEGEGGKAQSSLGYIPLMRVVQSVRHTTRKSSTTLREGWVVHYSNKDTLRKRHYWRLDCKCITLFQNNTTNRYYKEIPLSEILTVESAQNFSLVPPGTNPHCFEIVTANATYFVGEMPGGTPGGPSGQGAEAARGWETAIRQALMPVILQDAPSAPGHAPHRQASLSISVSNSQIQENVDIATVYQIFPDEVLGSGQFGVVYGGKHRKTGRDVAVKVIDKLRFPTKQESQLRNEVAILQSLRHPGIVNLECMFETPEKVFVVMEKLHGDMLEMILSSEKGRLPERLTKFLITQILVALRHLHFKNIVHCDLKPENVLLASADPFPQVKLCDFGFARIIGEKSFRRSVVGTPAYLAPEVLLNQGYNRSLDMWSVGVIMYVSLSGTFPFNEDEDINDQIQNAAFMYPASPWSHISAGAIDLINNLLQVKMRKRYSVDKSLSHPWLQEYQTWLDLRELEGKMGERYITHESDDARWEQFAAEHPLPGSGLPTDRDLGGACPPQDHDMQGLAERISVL
# [10] = molecular target: T3, Serine/threonine-protein kinase D2 (Homo sapiens); details: at 10 µM
# [11] = molecular target: T4, cGMP-dependent protein kinase 1 (Homo sapiens) (UniProt Q13976); details: at 1 µM
# T4 sequence (whole entry): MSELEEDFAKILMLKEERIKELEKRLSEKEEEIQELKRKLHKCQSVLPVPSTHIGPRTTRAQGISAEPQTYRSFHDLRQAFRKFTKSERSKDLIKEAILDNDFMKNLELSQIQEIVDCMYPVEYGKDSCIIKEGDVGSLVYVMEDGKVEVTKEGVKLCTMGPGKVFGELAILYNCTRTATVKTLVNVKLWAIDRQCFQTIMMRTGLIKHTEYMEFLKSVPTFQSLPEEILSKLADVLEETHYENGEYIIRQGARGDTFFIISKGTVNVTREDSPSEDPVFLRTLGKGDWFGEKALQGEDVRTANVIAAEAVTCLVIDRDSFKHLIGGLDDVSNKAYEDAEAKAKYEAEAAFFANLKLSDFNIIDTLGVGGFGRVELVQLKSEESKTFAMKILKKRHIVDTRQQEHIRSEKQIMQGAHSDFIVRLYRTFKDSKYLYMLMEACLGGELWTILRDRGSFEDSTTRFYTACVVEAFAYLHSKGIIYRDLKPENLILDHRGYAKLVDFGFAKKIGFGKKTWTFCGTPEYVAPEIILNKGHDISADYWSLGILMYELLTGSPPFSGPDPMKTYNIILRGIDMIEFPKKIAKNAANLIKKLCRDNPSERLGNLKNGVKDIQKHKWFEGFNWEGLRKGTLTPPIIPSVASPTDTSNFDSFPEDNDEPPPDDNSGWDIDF
# [12] = molecular target: T4, cGMP-dependent protein kinase 1 (Homo sapiens); details: at 10 µM
# [13] = molecular target: T4, cGMP-dependent protein kinase 1 (Homo sapiens); details: at 1 µM; remark: listed apart in the source
# [14] = molecular target: T4, cGMP-dependent protein kinase 1 (Homo sapiens); details: at 10 µM; remark: listed apart in the source
# [15] = molecular target: T5, MAP kinase-activated protein kinase 5 (Homo sapiens) (UniProt Q8IW41); details: at 1 µM
# T5 sequence (whole entry): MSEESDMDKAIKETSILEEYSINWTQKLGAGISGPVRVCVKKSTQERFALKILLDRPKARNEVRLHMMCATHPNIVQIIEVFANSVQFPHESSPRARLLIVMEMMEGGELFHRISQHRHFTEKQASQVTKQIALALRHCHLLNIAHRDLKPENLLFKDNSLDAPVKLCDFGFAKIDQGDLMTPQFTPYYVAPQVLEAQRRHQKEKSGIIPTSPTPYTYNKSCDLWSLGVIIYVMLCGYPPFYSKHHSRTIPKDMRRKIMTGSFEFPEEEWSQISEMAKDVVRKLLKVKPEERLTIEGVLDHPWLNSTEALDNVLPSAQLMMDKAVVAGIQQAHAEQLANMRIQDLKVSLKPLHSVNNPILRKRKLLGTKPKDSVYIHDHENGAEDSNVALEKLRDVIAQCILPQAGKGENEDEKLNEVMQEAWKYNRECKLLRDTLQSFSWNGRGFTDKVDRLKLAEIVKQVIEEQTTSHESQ
# [16] = molecular target: T5, MAP kinase-activated protein kinase 5 (Homo sapiens); details: at 10 µM
# [17] = molecular target: Serine/threonine-protein kinase N2 (Homo sapiens) (UniProt Q16513); details: at 1 µM
# [18] = molecular target: Serine/threonine-protein kinase N2 (Homo sapiens) (UniProt Q16513); details: at 10 µM
# [19] = molecular target: Tyrosine-protein kinase FRK (Homo sapiens) (UniProt P42685); details: at 1 µM
# [20] = molecular target: Tyrosine-protein kinase FRK (Homo sapiens) (UniProt P42685); details: at 10 µM
# Serine/threonine-protein kinase N2 (Homo sapiens), sequence (Q16513 whole entry, looked up): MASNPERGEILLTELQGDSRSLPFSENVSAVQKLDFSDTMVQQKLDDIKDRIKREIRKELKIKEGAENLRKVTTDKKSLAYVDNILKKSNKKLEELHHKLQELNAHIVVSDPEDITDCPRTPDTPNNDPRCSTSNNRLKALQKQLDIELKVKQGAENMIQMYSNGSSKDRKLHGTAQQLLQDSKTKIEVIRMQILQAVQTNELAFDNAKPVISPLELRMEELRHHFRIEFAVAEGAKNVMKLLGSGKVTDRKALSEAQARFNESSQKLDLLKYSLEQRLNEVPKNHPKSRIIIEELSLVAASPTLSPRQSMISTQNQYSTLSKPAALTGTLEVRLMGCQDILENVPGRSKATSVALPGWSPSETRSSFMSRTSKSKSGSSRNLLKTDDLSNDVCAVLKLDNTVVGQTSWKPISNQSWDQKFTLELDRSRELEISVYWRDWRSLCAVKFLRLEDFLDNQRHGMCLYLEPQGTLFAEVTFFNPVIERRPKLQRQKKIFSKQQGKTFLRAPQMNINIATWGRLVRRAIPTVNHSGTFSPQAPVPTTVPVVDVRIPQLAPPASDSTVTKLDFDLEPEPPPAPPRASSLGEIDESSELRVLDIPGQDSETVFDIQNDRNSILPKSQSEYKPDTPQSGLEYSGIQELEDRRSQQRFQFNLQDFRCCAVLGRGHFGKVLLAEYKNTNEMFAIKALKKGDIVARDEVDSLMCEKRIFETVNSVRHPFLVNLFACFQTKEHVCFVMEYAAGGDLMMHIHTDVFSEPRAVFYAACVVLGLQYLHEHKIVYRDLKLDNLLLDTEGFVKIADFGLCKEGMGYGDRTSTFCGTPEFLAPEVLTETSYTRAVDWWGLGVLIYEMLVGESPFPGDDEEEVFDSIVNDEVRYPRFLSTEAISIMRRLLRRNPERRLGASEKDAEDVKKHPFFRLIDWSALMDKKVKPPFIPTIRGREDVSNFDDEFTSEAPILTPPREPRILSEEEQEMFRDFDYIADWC
# Protein kinase C eta type (Homo sapiens), sequence (P24723 whole entry): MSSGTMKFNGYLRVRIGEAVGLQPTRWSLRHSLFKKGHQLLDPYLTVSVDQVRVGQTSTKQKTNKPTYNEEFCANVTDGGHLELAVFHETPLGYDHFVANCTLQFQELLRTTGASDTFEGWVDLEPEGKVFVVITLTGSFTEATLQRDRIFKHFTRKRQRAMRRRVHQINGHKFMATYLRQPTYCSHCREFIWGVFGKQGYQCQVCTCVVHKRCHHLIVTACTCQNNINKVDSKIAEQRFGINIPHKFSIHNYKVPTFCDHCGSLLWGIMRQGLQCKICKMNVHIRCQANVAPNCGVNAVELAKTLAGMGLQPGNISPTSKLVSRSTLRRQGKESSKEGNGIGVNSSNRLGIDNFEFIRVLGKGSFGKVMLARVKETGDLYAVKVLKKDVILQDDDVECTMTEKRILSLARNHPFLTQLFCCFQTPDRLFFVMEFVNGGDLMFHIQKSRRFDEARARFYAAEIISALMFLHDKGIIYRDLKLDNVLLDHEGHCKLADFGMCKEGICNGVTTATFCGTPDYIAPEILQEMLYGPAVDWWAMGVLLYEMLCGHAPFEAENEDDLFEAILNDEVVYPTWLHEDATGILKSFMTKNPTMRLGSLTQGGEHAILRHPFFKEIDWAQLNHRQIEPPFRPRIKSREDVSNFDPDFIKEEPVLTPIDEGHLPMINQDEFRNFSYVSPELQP
# Protein kinase C theta type (Homo sapiens), sequence (Q04759 whole entry, looked up): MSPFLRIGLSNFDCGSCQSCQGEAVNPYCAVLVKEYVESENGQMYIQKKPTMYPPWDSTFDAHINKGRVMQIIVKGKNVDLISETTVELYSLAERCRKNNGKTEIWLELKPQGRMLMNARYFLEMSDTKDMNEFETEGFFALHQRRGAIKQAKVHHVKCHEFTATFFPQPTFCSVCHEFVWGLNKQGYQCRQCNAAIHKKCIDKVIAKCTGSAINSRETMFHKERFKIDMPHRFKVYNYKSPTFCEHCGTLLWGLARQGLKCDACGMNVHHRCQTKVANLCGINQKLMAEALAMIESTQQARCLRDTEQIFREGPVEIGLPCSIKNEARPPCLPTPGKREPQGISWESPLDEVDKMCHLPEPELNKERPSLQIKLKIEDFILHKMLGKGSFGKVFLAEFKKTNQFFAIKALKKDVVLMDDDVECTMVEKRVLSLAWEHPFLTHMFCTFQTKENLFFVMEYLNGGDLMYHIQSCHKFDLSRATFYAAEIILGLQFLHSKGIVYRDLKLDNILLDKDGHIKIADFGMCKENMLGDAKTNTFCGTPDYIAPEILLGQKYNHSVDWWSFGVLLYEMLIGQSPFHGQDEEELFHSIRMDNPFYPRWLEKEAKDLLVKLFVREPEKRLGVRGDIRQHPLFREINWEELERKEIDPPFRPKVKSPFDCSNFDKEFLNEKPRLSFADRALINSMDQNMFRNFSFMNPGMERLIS
# Tyrosine-protein kinase FRK (Homo sapiens), sequence (P42685 whole entry): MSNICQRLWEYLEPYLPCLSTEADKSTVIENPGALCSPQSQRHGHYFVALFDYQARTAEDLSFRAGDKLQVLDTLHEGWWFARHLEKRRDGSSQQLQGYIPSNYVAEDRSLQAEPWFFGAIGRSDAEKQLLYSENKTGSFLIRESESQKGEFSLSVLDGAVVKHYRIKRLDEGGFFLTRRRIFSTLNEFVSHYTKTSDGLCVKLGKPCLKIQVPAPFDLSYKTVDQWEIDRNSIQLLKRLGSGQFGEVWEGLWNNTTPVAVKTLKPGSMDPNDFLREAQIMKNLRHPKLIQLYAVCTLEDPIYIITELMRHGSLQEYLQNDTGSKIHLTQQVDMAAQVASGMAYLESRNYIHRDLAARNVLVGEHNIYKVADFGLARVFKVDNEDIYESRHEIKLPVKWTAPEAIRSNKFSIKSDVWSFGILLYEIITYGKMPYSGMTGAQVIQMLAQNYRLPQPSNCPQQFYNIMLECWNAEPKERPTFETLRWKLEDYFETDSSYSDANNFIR
SMILES,residual activity [1] [%],residual activity [2] [%],residual activity [3] [%],residual activity [4] [%],residual activity [5],residual activity [6] [%],residual activity [7] [%],residual activity [8] [%],residual activity [9] [%],residual activity [10] [%],residual activity [11] [%],residual activity [12] [%],residual activity [13] [%],residual activity [14] [%],residual activity [15] [%],residual activity [16] [%],residual activity [17] [%],residual activity [18] [%],residual activity [19] [%],residual activity [20] [%]
c1ccc2c(-c3ccncc3)c[nH]c2c1,64,17,88,70,89% (inactive),67,87,69,104,106,76,23,54,12,87,90,30,8,88,97
Ic1cccc(CSc2nnc(-c3ccncc3)o2)c1,59,62,68,58,109% (inactive),107,72,71,97,98,105,96,88,49,105,117,83,70,77,78
CO[C@H]1C[C@@H]2CC[C@@H](C)[C@@](O)(O2)C(=O)C(=O)N2CCCC[C@H]2C(=O)O[C@H]([C@H](C)C[C@@H]2CC[C@@H](O)[C@H](OC)C2)CC(=O)[C@H](C)/C=C(\C)[C@@H](O)[C@@H](OC)C(=O)[C@H](C)C[C@H](C)/C=C/C=C/C=C/1C,93,76,94,113,89% (inactive),77,93,97,102,107,101,128,86,85,57,62,95,116,95,112
O=C(Nc1cccc(Nc2nccc(Nc3cccc(C(F)(F)F)c3)n2)c1)C1CC1,107,84,102,82,84% (inactive),77,101,125,99,96,100,101,90,66,128,65,106,96,53,11
COc1cc2ncnc(Nc3ccc(Oc4ccccc4)cc3)c2cc1OC,98,83,108,112,90% (inactive),76,95,103,106,106,119,143,76,110,120,118,91,120,39,7
Cc1ccc(NC2=CC(=O)c3sc(C)nc3C2=O)cc1,83,86,88,87,106% (inactive),103,76,73,105,85,91,95,105,88,110,114,93,89,87,90
O=C1NC(=O)/C(=C/c2ccc3c(c2)OC(F)(F)O3)S1,120,89,109,100,90% (inactive),80,105,77,107,99,105,108,72,52,106,37,117,97,101,107
CCC(=O)Nc1ccc2ncnc(Nc3cccc(Br)c3)c2c1,85,82,96,95,100% (inactive),101,85,82,105,112,108,96,89,81,74,74,90,99,94,59
Cc1nc(-c2ccccc2)c(-c2ccncc2)o1,101,90,107,103,108% (inactive),103,113,80,103,94,93,80,115,90,110,115,99,76,1,2
O=C1Nc2ccccc2/C1=C1/Nc2ccccc2/C1=N\OCCC(O)CO (configuration not stated),–,–,66,29,113% (inactive),–,73,32,101,76,56,19,44,9,–,27,76,53,11,1
Cc1cncc2cccc(S(=O)(=O)N3CCCN(C(=O)CN)C[C@H]3C)c12,27,4,21,3,82% (inactive),75,83,71,–,–,93,44,74,19,82,98,22,7,87,70
O=C1NC(=O)c2c1c1c3ccccc3[nH]c1c1[nH]c3cc(Br)ccc3c21,72,89,80,91,102% (inactive),–,111,72,103,90,99,113,92,83,105,106,87,84,94,90
CN(C)CCCn1cc(C2=C(c3c[nH]c4ccccc34)C(=O)NC2=O)c2ccccc21,–,–,–,–,74% (inactive),47,108,43,–,82,60,14,34,6,125,107,23,6,–,84
O=Nc1c(-c2c(O)[nH]c3ccccc23)[nH]c2ccccc12,91,83,81,55,96% (inactive),105,113,65,109,98,77,67,79,45,78,24,91,48,13,6
